Source: a collection of fitness landscapes (doi:10.1016/j.celrep.2020.107928)
In all, about 81,000 sequences were measured (“one-hybrid fitness for binding parS DNA”: median about -0.17, highest 2% from about 0.51 on). The sample holds the highest values, similar sequences and a random draw of the others, so the mix is not that of the screen.

B1: Caulobacter ParB omega fusion; a variant is named by its letters at X, in order, B8GW30 (parent)
chain: MESVVVGEPGMSEGRRGLGRGLSALLGEVDAAPAQAPGEQLGGSREAPIEILQRNPDQPRRTFREEDLEDLSNSIREKGVLQPILVRPSPDTAGEYQIVAGERAWRAAQRAGLKTVPIMVRELDDLAVLEIGIIENVQRADLNVLEEALSYKVLMEKFERTQENIAQTIGKSXSHVANXMRLLXLPDEVQSYLVSGELTAXHARAIAAAADPVALAKQIIEGGLSVRETEALARKAPNLSAGKSKGGRPPRVKDTDTQALESDLSSVLGLDVSIDHRGSTGTLTITYATLEQLDDLCNRLTRGI

Variants of: B1
Assay: one-hybrid fitness for binding parS DNA (scaled: cognate 1, non-cognate 0); higher = stronger binding
Details: with parS DNA site
In short: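 The reporter was HIS3, with the binding site 19 bp from the promoter, in E. coli USO used for bacterial one-hybrid selection of Caulobacter ParB libraries with four specificity codons randomised. Growth was on M9 lacking histidine, with 0.1 mM IPTG and 5 mM 3-AT, for 48 hours at 37°C. Illumina sequencing covered plasmids before and after selection; three replicate libraries were pooled and variants with under 10 reads dropped. A fitness score is the log change in variant-to-wild-type read ratio, rescaled to the cognate and non-cognate references.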
For VKKI, the “one-hybrid fitness for binding parS DNA” value was no more than 0.2. For VDFT, the “one-hybrid fitness for binding parS DNA” value was no more than 0.2. In the case of LALR, the “one-hybrid fitness for binding parS DNA” value is reported as no more than 0.2. For QPAK, the “one-hybrid fitness for binding parS DNA” value was no more than 0.2. For VVMR, the “one-hybrid fitness for binding parS DNA” value was no more than 0.2. In the case of VDRK, the “one-hybrid fitness for binding parS DNA” value is reported as no more than 0.2. For NEFY, the “one-hybrid fitness for binding parS DNA” value was no more than 0.2. With RKIP the “one-hybrid fitness for binding parS DNA” value was no more than 0.2. RKPN was tested, and the “one-hybrid fitness for binding parS DNA” value was no more than 0.2. With RKLD the “one-hybrid fitness for binding parS DNA” value was no more than 0.2. In the case of RKLP, the “one-hybrid fitness for binding parS DNA” value is reported as no more than 0.2. For RKYH, the “one-hybrid fitness for binding parS DNA” value was no more than 0.2. RKID was tested, and the “one-hybrid fitness for binding parS DNA” value was no more than 0.2. RKPS was tested, and the “one-hybrid fitness for binding parS DNA” value was 0.682. For RKPH, the “one-hybrid fitness for binding parS DNA” value was no more than 0.2. With RKIS the “one-hybrid fitness for binding parS DNA” value was 0.958. For RKYP, the “one-hybrid fitness for binding parS DNA” value was no more than 0.2. RKLS was tested, and the “one-hybrid fitness for binding parS DNA” value was 0.876. For RKYS, the “one-hybrid fitness for binding parS DNA” value was 0.857. AWGT was tested, and the “one-hybrid fitness for binding parS DNA” value was no more than 0.2. With HHGR the “one-hybrid fitness for binding parS DNA” value was no more than 0.2. For DVDS, the “one-hybrid fitness for binding parS DNA” value was no more than 0.2. For SCTT, the “one-hybrid fitness for binding parS DNA” value was no more than 0.2. In the case of KNMC, the “one-hybrid fitness for binding parS DNA” value is reported as no more than 0.2. For RKWS, the “one-hybrid fitness for binding parS DNA” value was 0.955. RKRS was tested, and the “one-hybrid fitness for binding parS DNA” value was 0.747. With RKRH the “one-hybrid fitness for binding parS DNA” value was no more than 0.2. In the case of RKWD, the “one-hybrid fitness for binding parS DNA” value is reported as no more than 0.2. In the case of RKRN, the “one-hybrid fitness for binding parS DNA” value is reported as 0.347. In the case of RKWN, the “one-hybrid fitness for binding parS DNA” value is reported as 0.364. In the case of IFGG, the “one-hybrid fitness for binding parS DNA” value is reported as no more than 0.2. With PIND the “one-hybrid fitness for binding parS DNA” value was no more than 0.2. RCLG was tested, and the “one-hybrid fitness for binding parS DNA” value was 1.01. For RELG, the “one-hybrid fitness for binding parS DNA” value was 0.217. For RDLG, the “one-hybrid fitness for binding parS DNA” value was no more than 0.2. For RMLF, the “one-hybrid fitness for binding parS DNA” value was 0.238. With RMLM the “one-hybrid fitness for binding parS DNA” value was 0.363. For RLLG, the “one-hybrid fitness for binding parS DNA” value was 1.02. For RSLG, the “one-hybrid fitness for binding parS DNA” value was 0.987. In the case of RPLG, the “one-hybrid fitness for binding parS DNA” value is reported as no more than 0.2. RSLF was tested, and the “one-hybrid fitness for binding parS DNA” value was 0.228. RLLM was tested, and the “one-hybrid fitness for binding parS DNA” value was 0.372. With RMLG the “one-hybrid fitness for binding parS DNA” value was 1.01. RLLR was tested, and the “one-hybrid fitness for binding parS DNA” value was no more than 0.2. For LDYT, the “one-hybrid fitness for binding parS DNA” value was no more than 0.2. HWFG was tested, and the “one-hybrid fitness for binding parS DNA” value was no more than 0.2. For EKQG, the “one-hybrid fitness for binding parS DNA” value was no more than 0.2. In the case of CHLC, the “one-hybrid fitness for binding parS DNA” value is reported as no more than 0.2. For FSIV, the “one-hybrid fitness for binding parS DNA” value was no more than 0.2. For ATPA, the “one-hybrid fitness for binding parS DNA” value was no more than 0.2. In the case of KWRR, the “one-hybrid fitness for binding parS DNA” value is reported as no more than 0.2. In the case of QQPM, the “one-hybrid fitness for binding parS DNA” value is reported as no more than 0.2. With ALLC the “one-hybrid fitness for binding parS DNA” value was no more than 0.2. With TRRD the “one-hybrid fitness for binding parS DNA” value was no more than 0.2. With NQPG the “one-hybrid fitness for binding parS DNA” value was no more than 0.2. For PPRF, the “one-hybrid fitness for binding parS DNA” value was no more than 0.2. For RILF, the “one-hybrid fitness for binding parS DNA” value was 0.269. In the case of RILG, the “one-hybrid fitness for binding parS DNA” value is reported as 0.993. RILK was tested, and the “one-hybrid fitness for binding parS DNA” value was no more than 0.2. With YPTC the “one-hybrid fitness for binding parS DNA” value was no more than 0.2. With MMSV the “one-hybrid fitness for binding parS DNA” value was no more than 0.2. In the case of EQTA, the “one-hybrid fitness for binding parS DNA” value is reported as no more than 0.2. With ACKY the “one-hybrid fitness for binding parS DNA” value was no more than 0.2. RNEI was tested, and the “one-hybrid fitness for binding parS DNA” value was no more than 0.2. In the case of RNEY, the “one-hybrid fitness for binding parS DNA” value is reported as no more than 0.2. RNEP was tested, and the “one-hybrid fitness for binding parS DNA” value was no more than 0.2. For RNEC, the “one-hybrid fitness for binding parS DNA” value was 0.613. With RNEH the “one-hybrid fitness for binding parS DNA” value was no more than 0.2. RNES was tested, and the “one-hybrid fitness for binding parS DNA” value was 0.776. For RNEN, the “one-hybrid fitness for binding parS DNA” value was no more than 0.2. With RNEG the “one-hybrid fitness for binding parS DNA” value was 0.677. RNED was tested, and the “one-hybrid fitness for binding parS DNA” value was no more than 0.2. FPSI was tested, and the “one-hybrid fitness for binding parS DNA” value was no more than 0.2. MKLG was tested, and the “one-hybrid fitness for binding parS DNA” value was no more than 0.2. In the case of VKMN, the “one-hybrid fitness for binding parS DNA” value is reported as no more than 0.2. With KPPS the “one-hybrid fitness for binding parS DNA” value was no more than 0.2. For RANC, the “one-hybrid fitness for binding parS DNA” value was 0.98. With RADF the “one-hybrid fitness for binding parS DNA” value was no more than 0.2. With RADQ the “one-hybrid fitness for binding parS DNA” value was no more than 0.2. With RADC the “one-hybrid fitness for binding parS DNA” value was 0.856. RANR was tested, and the “one-hybrid fitness for binding parS DNA” value was no more than 0.2. For RANK, the “one-hybrid fitness for binding parS DNA” value was no more than 0.2. For QRLS, the “one-hybrid fitness for binding parS DNA” value was no more than 0.2. RCPM was tested, and the “one-hybrid fitness for binding parS DNA” value was 0.203.
